Measured values from PubChem BioAssay (NCATS).
Records with an inconclusive call do not appear. Activity calls are given as the source filed them. Calls come from the whole dose curve; as a rule, active = well fitted curve in the direction sought with a large enough effect; inconclusive = small, poorly fitted or top-dose-only effect, or another doubt; inactive = no such curve, though single readings can be large; an effect the other way counts as inactive or inconclusive.

Assays:
[1] = qHTS for Inhibitors of Plasmodium falciparum (DD2) proliferation (AID 504314);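 note: parasite DNA measured by SYBR Green fluorescence after red cell lysis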
How it was run: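 SYBR Green growth assay: 72 h compound exposure of infected red cells (2.5% hematocrit, 0.3% parasitemia), then lysis and overnight dye staining, fluorescence 485/535 nm. Values scaled between DMSO and 0.29 uM artemisinin controls.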

[2] = qHTS for Inhibitors of Plasmodium falciparum (GB4) proliferation (AID 504315); note: nearly all actives have a fitted effect of over 50% in size
How it was run: (§1)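 Parasite growth measured as SYBR Green DNA fluorescence (ex 485, em 535 nm) after overnight lysis following 72 h culture at 37 °C, 0.3% parasitemia, 2.5% hematocrit. Values normalized against DMSO and 0.29 uM artemisinin controls, with plate-stack correction.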

[3] = qHTS for Inhibitors of Plasmodium falciparum (7G8) proliferation (AID 504316); note: series mostly up to about 6.7 µM; nearly all actives have a fitted effect of over 65% in size
How it was run: as §1

[4] = qHTS for Inhibitors of Plasmodium falciparum (HB3) proliferation (AID 504318); note: nearly all actives have a fitted effect of over 60% in size
How it was run: as §1

[5] = qHTS for Inhibitors of Plasmodium falciparum (CP250) proliferation (AID 504320)
How it was run: as §1

Measured: Potency

CCCCc1nc2c(c3c1C[C@H](C)OC3)CN(C(=O)N[C@@H](C)c1ccccc1)CC2
inactive: [1] | [2] | [3] | [4] | [5]

CCN1C(=O)N[C@@H](c2ccccc2)[C@H](C(C)=O)[C@H]1C
inactive: [1] | [2] | [3] | [4] | [5]

CC1(OC(=O)c2ccc(Cl)nc2)C(=O)C=c2cc(-c3ccsc3)ncc2=C1OC(=O)C1CCCC1 (stereo not given)
inactive: [1] | [2] | [3] | [4] | [5]

CCCCC1=CC2=C(c3ccco3)C(=O)C(C)(OC(=O)c3ccc(OC)cc3)C(=O)C2=CN1C1CC1 (stereo not given)
inactive: [1] | [2] | [3] | [4] | [5]

COc1ccc(C2=CC3=C(Br)C(=O)C(C)(OC(=O)c4ccco4)C(=O)C3=CO2)cc1 (stereo not given)
inactive: [1] | [2] | [3] | [4] | [5]

CC(C)C(=O)N[C@@H]1CCCN1C(=O)C=Cc1ccccc1
inactive: [1] | [2] | [3] | [4] | [5]

COC(=O)C1=C(C(=O)OC)[C@@H]2N(Cc3ccccc3)c3ccccc3[C@@]23C[C@@H](C(=O)OC)N(C(=O)c2ccco2)C3=N1
inactive: [1] | [2] | [3] | [4] | [5]

COC(=O)CCC(=O)OC1(C)C(=O)C2=CN(Cc3ccccc3)C(c3ccc(OC)cc3)=CC2=C(Br)C1=O (stereo not given)
inactive: [1] | [2] | [3] | [4] | [5]

CCOC(=O)CNC(=O)O[C@@H]1C(=O)c2cc(OC)ccc2O[C@H]1c1ccc(OC)c(Br)c1
inactive: [1] | [2] | [3] | [4] | [5]

COC(=O)C1=C(C(=O)OC)[C@@H]2N(C)c3ccccc3[C@@]23C[C@@H](CO)N=C3N1
inactive: [1] | [2] | [3] | [4] | [5]

CC1(OC(=O)CCc2ccccc2)C(=O)C=C2C=C(c3ccc(C#N)cc3)N(C3CC3)C=C2C1=O (stereo not given)
inactive: [1] | [2] | [3] | [4] | [5]

C=CCOC(=O)N[C@@H](c1ccc(Br)cc1)C(C(C)=O)C(C)=O
inactive: [1] | [2] | [3] | [4] | [5]

COC/C=C/C1=CC2=CC(=O)C(C)(OC(=O)c3cnc4ccccc4n3)C(=O)C2=CN1C(CO)CO (stereo not given)
inactive: [1] | [2] | [3] | [4] | [5]

CCN1C(=O)NC(c2ccc(Br)cc2)C(C(=O)OC)=C1C (stereo not given)
inactive: [1] | [2] | [3] | [4] | [5]

COC(=O)CCCC1=CC2=C(c3ccccc3)C(=O)C(C)(OC(=O)C3CCCC3)C(=O)C2=CN1C(CO)CO (stereo not given)
inactive: [1] | [2] | [3] | [4] | [5]

COC(=O)C1=C(C)N(Cc2ccccc2)C(=O)N[C@H]1c1cccs1
inactive: [1] | [2] | [3] | [4] | [5]

CCOC(=O)CN1C(=O)N[C@@H](c2ccco2)C(C(C)=O)=C1C
inactive: [1] | [2] | [3] | [4] | [5]

CC1(OC(=O)CCc2ccccc2)C(=O)C=C2C=C3CCCN3C=C2C1=O (stereo not given)
inactive: [1] | [2] | [3] | [4] | [5]

CC1(OC(=O)c2ccc(Cl)nc2)C(=O)C=C2C=C(C3CC3)OC=C2C1=O (stereo not given)
inactive: [1] | [2] | [3] | [4] | [5]

COC(=O)CCCC1=CC2=CC(=O)C(C)(OC(=O)c3cccs3)C(=O)C2=CN1c1cccc(C#N)c1 (stereo not given)
inactive: [1] | [2] | [3] | [4] | [5]

CC#CCN1c2ccccc2[C@]23C[C@@H](C(=O)OC)N(C(=O)COCc4ccccc4)C2=NC(C(=O)OC)=C(C(=O)OC)[C@H]13
inactive: [1] | [2] | [3] | [4] | [5]

COCCN1C(=O)N[C@@H](c2cccc(F)c2)C(C(C)=O)=C1C
inactive: [1] | [2] | [3] | [4] | [5]

CC#CCN1c2ccccc2[C@]23C[C@@H](C(=O)OC)N(S(=O)(=O)c4cccs4)C2=NC(C(=O)OC)=C(C(=O)OC)[C@H]13
inactive: [1] | [2] | [3] | [4] | [5]

COCCN1C(=O)N[C@@H](c2ccccc2)[C@@H](C(=O)OC)[C@H]1C
inactive: [1] | [2] | [3] | [4] | [5]

CC#CCN1C(=O)N[C@@H](c2ccccc2)C(C(=O)OC)=C1C
inactive: [1] | [2] | [3] | [4] | [5]

C=CC[C@]1(C(=O)OC)C=C[C@H](C)[C@@H](c2ccccc2)N1C(=O)C(F)(F)F
inactive: [1] | [2] | [3] | [4] | [5]

CCN1C(=O)N[C@@H](CCc2ccccc2)C(C(C)=O)=C1C
inactive: [1] | [2] | [3] | [4] | [5]

COc1cccc(CC(=O)N2CCc3nc(-c4ccccc4)c4c(c3C2)CO[C@@H](C)C4)c1
inactive: [1] | [2] | [3] | [4] | [5]
